Assay [1] is described as follows: qHTS assay to identify small molecule agonists of the hypoxia (HIF-1) signaling pathway - cell viability counter screen (AID 1224844; calls by dose curve; also: nearly all actives have a fitted effect of over 50% in size; also: potency is read from the fitted curve at half-maximal effect). Put shortly: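 Tox21 10K compounds were added to HRE-bla ME-180 cells (0.5% dialyzed FBS) and incubated 17 hrs at 37C; ATP-based CellTiter-Glo luminescence then reported cell viability in the same wells.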
Background: In qHTS, concentration-response curves come from the screen itself.

A short description of assay [2]: qHTS assay to identify small molecule agonists of H2AX (AID 1224845; active = well fitted activation curve with a large enough effect in the signal ratio in the repeat runs, not every such curve was filed as active; the % refers to the signal ratio). Put shortly:
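Phospho-H2AX Ser139 measured by HTRF (ex 320 nm; em 665 and 620 nm) after 24 hr antibody incubation. Compounds, 15 concentrations, 0.76% DMSO, were applied to CHO-K1 cells for 3hr at 37C before lysis.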

Assay [3] in a line: qHTS assay to identify small molecule agonists of the hypoxia (HIF-1) signaling pathway (AID 1224846; active = well fitted activation curve with a large enough effect in the signal ratio in the repeat runs, not every such curve was filed as active; the % refers to the signal ratio). Put shortly:
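Steps: seed ME-180 HRE-bla cells (2,000/well, 0.5% dialyzed FBS); incubate 5 hrs at 37C; pin-transfer compounds or DMSO; incubate 17 hrs; add LiveBLAzer B/G substrate CCF4-AM; measure reporter activation by FRET.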

Assay [4] is described as follows: qHTS assay to identify small molecule agonists of H2AX - cell viability counter screen (AID 1224847; calls by dose curve;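 also: wild-type CHO-K1 cells; top concentration of the series differs between compounds; nearly all actives have a fitted effect of over 30% in size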). Put shortly:
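Counter-screen for viability: CellTiter-Glo ATP luminescence read after 3 h compound treatment (15-point titration, 0.76% DMSO final) of CHO-K1 cells at 37C, with 30 min room-temperature reagent incubation.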

Assay [5] can be described thus: qHTS assay to identify small molecule antagonists of the estrogen related receptor (ERR) signaling pathway from Tox21 library (AID 1224848). Also: nearly all actives have a fitted effect of over 50% in size. Also: potency is read from the fitted curve at half-maximal effect. Put shortly:
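Antagonist-mode screen of the Tox21 10K library in an NTP-provided ERR reporter cell line; 18 h compound exposure at 37 C, luminescence measured with ONE-Glo.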

A short description of assay [6]: qHTS assay to identify small molecule agonists of the estrogen related receptor (ERR) signaling pathway from Tox21 library (AID 1224849; calls by dose curve; also: nearly all actives have a fitted effect of over 15% in size). The following applies: ERR reporter cell line, ONE-Glo luciferase, 18 h; at 92.4 µM (top of the series) unless noted. Put shortly:
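Agonist signal is luciferase luminescence from an ERR reporter cell line treated 18 h at 37 C with DMSO-dissolved compounds, read 30 min after ONE-Glo addition at room temperature.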

Assay [7] in a line: qHTS RealTime-Glo MT Cell Viability Assay in HepG2 cells - 24 hour (AID 1224867). Also: nearly all actives have a fitted effect of over 50% in size. The method, boiled down:
(§1)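 Viability was tracked continuously by NanoLuc luminescence from prosubstrate reduced by living HepG2 cells, at successive time points over 40 h of compound exposure. Cells with reagent were preincubated 5 h at 37 °C before compound addition.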

Assay [8] is described as follows: qHTS RealTime-Glo MT Cell Viability Assay in HEK293 cells - 32 hour (AID 1224868). Also: nearly all actives have a fitted effect of over 50% in size. Also: potency is read from the fitted curve at half-maximal effect. Put shortly:
(§2)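 Viability tracked continuously by luminescence as live cells reduce a prosubstrate for NanoLuc; HEK293 cells preincubated 5 h, compound-treated at 37 C, and read at 0, 8, 16, 24, 32 and 40 h.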

A short description of assay [9]: A CellTox Green Cytotoxicity Assay to monitor cytotoxicity in HEK293 cells - 0 hour (AID 1224869). Also: nearly all actives have a fitted effect of over 50% in size. Put shortly:
(§3)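 Cytotoxicity was tracked continuously in HEK293 cells by a DNA-binding dye excluded from viable cells. Compounds were transferred in DMSO 5 h after seeding; fluorescence was recorded at intervals up to 40 h.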

Assay [10] in a line: qHTS RealTime-Glo MT Cell Viability Assay in HepG2 cells - 40 hour (AID 1224870). Also: nearly all actives have a fitted effect of over 50% in size. Also: potency is read from the fitted curve at half-maximal effect. The method, boiled down:
(§4)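 Real-time viability: cells seeded at 600 per well together with NanoLuc and cell-permeant prosubstrate, compounds added after 5 h incubation. Luminescence tracked at 0, 8, 16, 24, 32 and 40 h of exposure.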

The nature of assay [11]: A CellTox Green Cytotoxicity Assay to monitor cytotoxicity in HEK293 cells - 40 hour (AID 1224871). Also: nearly all actives have a fitted effect of over 45% in size. Put shortly: as §3
A short description of assay [12]: qHTS RealTime-Glo MT Cell Viability Assay in HEK293 cells - 16 hour (AID 1224872). Also: nearly all actives have a fitted effect of over 50% in size. Also: potency is read from the fitted curve at half-maximal effect. Put shortly: as §2
Assay [13] is described as follows: qHTS RealTime-Glo MT Cell Viability Assay in HepG2 cells - 8 hour (AID 1224873). Also: nearly all actives have a fitted effect of over 55% in size. The method, boiled down: as §4
Assay [14] is described as follows: qHTS RealTime-Glo MT Cell Viability Assay in HEK293 cells - 40 hour (AID 1224874). Also: nearly all actives have a fitted effect of over 50% in size. Also: potency is read from the fitted curve at half-maximal effect. To be noted: RealTime-Glo luminescence; max response: active compounds read low. Put shortly: (§5)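 Nonlytic bioluminescent viability monitoring. HEK293 at 600 cells/well with reagent; 5 h settle; compound transfer by pintool; plates held at 37 C and read at set time points.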
The nature of assay [15]: A CellTox Green Cytotoxicity Assay to monitor cytotoxicity in HEK293 cells - 24 hour (AID 1224875). Also: nearly all actives have a fitted effect of over 45% in size. The method, boiled down:
as §3

A short description of assay [16]: qHTS RealTime-Glo MT Cell Viability Assay in HepG2 cells - 32 hour (AID 1224877). Also: nearly all actives have a fitted effect of over 55% in size. Also: potency is read from the fitted curve at half-maximal effect. The method, boiled down: as §1
Assay [17] is described as follows: A CellTox Green Cytotoxicity Assay to monitor cytotoxicity in HepG2 cells - 24 hour (AID 1224878). Also: nearly all actives have a fitted effect of over 45% in size. Put shortly:
(§6)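 Real-time, homogeneous cytotoxicity readout: dead-cell DNA staining by CellTox Green in HepG2 monolayers, fluorescence measured at timed intervals up to 40 h of continuous compound exposure.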

A short description of assay [18]: A CellTox Green Cytotoxicity Assay to monitor cytotoxicity in HepG2 cells - 40 hour (AID 1224879). Also: nearly all actives have a fitted effect of over 40% in size. Put shortly: as §6
Assay [19] is described as follows: qHTS RealTime-Glo MT Cell Viability Assay in HEK293 cells - 0 hour (AID 1224880). Also: top concentration of the series differs between compounds; nearly all actives have a fitted effect of over 45% in size. Put shortly:
as §5

Assay [20] can be described thus: A CellTox Green Cytotoxicity Assay to monitor cytotoxicity in HepG2 cells - 16 hour (AID 1224876). Also: nearly all actives have a fitted effect of over 45% in size. Put shortly:
as §6

The record followed here is PubChem BioAssay (Tox21).

Values without a mark were called inactive. Records with an inconclusive call do not appear. Calls of active or inactive are those of the source. Unless noted, calls follow the shape of the dose curve; as a rule, active = well fitted curve in the direction sought with a large enough effect in the repeat runs; inconclusive = weak or mixed curves; inactive = no such curve, though single readings can be large; an effect the other way counts as inactive or inconclusive.
% is scaled to controls: 0 for no effect and ±100 for the full control effect.

Consider `OC(C#CCN1CCCC1)(c1ccccc1)c1ccccc1`, for which the Potency entry in assay [1], in [2], in assay [3], in assay [4], in assay [5] and in [7] was “inactive” each time. Further, the Potency result in assay [8], in [9], in [10], in assay [11], in [12] and in assay [13] was “inactive” each time. Moreover, the Potency entry in assay [15], in assay [16], in assay [17], in [18] and in assay [19] was “inactive” throughout. Also, the activity change, positive = activation in assay [6] is -10.1% [at 42.5 µM]. In [14], the max response is -8.96%.
As to `NCCCN1CCOCC1`, the Potency result in assay [1], in assay [2], in assay [3], in assay [4], in assay [5] and in [7] was “inactive” each time. Also, the Potency entry in [8], in [9], in assay [10], in [12], in assay [13] and in assay [15] was “inactive” throughout. For the same molecule, the Potency result in assay [20], in assay [16], in assay [17], in assay [18] and in assay [19] was “inactive” throughout. Also, in assay [6], the activity change, positive = activation is 6.49%. Also, in assay [14], the max response is -9.34%.
As for `Cc1c(N)cccc1[N+](=O)[O-]`, the Potency entry in assay [1], in assay [2], in assay [3], in assay [4], in assay [5] and in assay [8] was “inactive” in each case. The Potency result in assay [9], in assay [10], in assay [11], in [12], in assay [13] and in [15] was “inactive” throughout. In addition, the Potency result in assay [20], in assay [16], in [17], in assay [18] and in [19] was “inactive” each time. Moreover, the activity change, positive = activation in assay [6] is -14.7%. In addition, in [14], the max response was -13.1%.
Regarding `CC[N+](C)(CC)CCOC(=O)C(O)(c1ccccc1)C1CCCCC1` (configuration not stated), the Potency result in [1], in [2], in assay [3], in [4], in assay [5] and in [8] was “inactive” throughout. Also, the Potency entry in [9], in assay [10], in assay [11], in [12], in [13] and in [15] was “inactive” each time. The Potency result in assay [20], in [16], in assay [17], in [18] and in [19] was “inactive” each time. The activity change, positive = activation in [6] is -2.02% [at 42.5 µM]. Moreover, the max response in [14] was 6.78%.
Take `Nc1ccc([N+](=O)[O-])c(C(F)(F)F)c1`: the Potency entry in assay [1], in assay [2], in [3], in [4], in [5] and in assay [8] was “inactive” throughout. The Potency result in assay [9], in assay [10], in assay [11], in assay [12], in assay [13] and in [15] was “inactive” in each case. Moreover, the Potency entry in assay [20], in assay [16], in [17], in assay [18] and in [19] was “inactive” in each case. Moreover, the activity change, positive = activation in [6] is -17.3% [at 42.5 µM]. Besides, the max response in assay [14] is -6.2%.
On to `C=C(C)C(=O)OCC`, for which the Potency result in assay [1], in assay [2], in assay [3], in assay [4], in assay [5] and in [7] was “inactive” each time. The Potency entry in assay [8], in [9], in assay [10], in [11], in assay [12] and in assay [13] was “inactive” throughout. Besides, the Potency result in assay [15], in assay [16], in [17], in assay [18] and in assay [19] was “inactive” throughout. Further, in assay [6], the activity change, positive = activation is 5.74%. Also, the max response in [14] was 2.67%.
For `CCC(C)O` (configuration not stated), the Potency entry in assay [1], in [2], in [3], in [4], in assay [5] and in assay [7] was “inactive” each time. For the same molecule, the Potency result in [8], in [10], in assay [11], in [13], in assay [15] and in [20] was “inactive” each time. In addition, the Potency entry in assay [16], in [17], in [18] and in assay [19] was “inactive” throughout. Besides, the activity change, positive = activation in assay [6] was 0.0918%. The max response in assay [14] was 7.73%.
`ClCCOCCOCCCl`: the Potency entry in [1], in [2], in assay [3], in assay [4], in assay [5] and in [7] was “inactive” throughout. Besides, the Potency result in assay [8], in assay [10], in assay [11], in assay [12], in assay [13] and in assay [15] was “inactive” in each case. In addition, the Potency result in [16] and in assay [19] was “inactive” in each case. The activity change, positive = activation in assay [6] was 2.88%. In addition, the max response in [14] is 5.38%.
Turning to `C[Si](C)(CCCN)O[Si](C)(C)CCCN`, the Potency entry in [1], in [2], in assay [3], in assay [4], in assay [5] and in assay [7] was “inactive” throughout. Besides, the Potency entry in [8], in assay [9], in assay [10], in [13], in [15] and in assay [20] was “inactive” throughout. In addition, the Potency entry in assay [16], in assay [17], in [18] and in [19] was “inactive” throughout. Further, the activity change, positive = activation in assay [6] was -0.594%. In addition, in [14], the max response is -16%.
With `COc1cc2nc(N(C)CCCNC(=O)C3CCCO3)nc(N)c2cc1OC` (configuration not stated), the Potency result in [1], in assay [2], in assay [3], in assay [4], in assay [7] and in [9] was “inactive” each time. The Potency result in [10], in assay [11], in [15], in assay [16], in assay [17] and in [18] was “inactive” throughout. Moreover, the Potency result in assay [19] is “inactive”. The Potency in assay [5] was 9.44 µM (active). Moreover, the activity change, positive = activation in assay [6] was -34.3% [at 42.5 µM].
On to `CCCCC/C=C\C/C=C\CCCCCCCC(=O)NC(C)c1ccccc1` (configuration not stated), for which the Potency entry in assay [1], in assay [2], in assay [3], in [4], in assay [7] and in assay [8] was “inactive” in each case. In addition, the Potency result in assay [10], in assay [11], in [12], in [13], in assay [20] and in [16] was “inactive” in each case. For the same molecule, the Potency entry in [17], in assay [18] and in [19] was “inactive” throughout. Also, the Potency in [5] was 18.8 µM (active). Moreover, the activity change, positive = activation in [6] is -35.5% [at 42.5 µM]. Further, the max response in assay [14] is -16.2%.
As to `CC(COCCO)OCCO` (configuration not stated), the Potency entry in [1], in assay [2], in [3], in [4], in [5] and in [7] was “inactive” throughout. Besides, the Potency result in [8], in assay [9], in assay [10], in assay [12], in assay [15] and in assay [20] was “inactive” in each case. Besides, the Potency result in assay [16], in assay [17], in assay [18] and in [19] was “inactive” in each case. In assay [6], the activity change, positive = activation is 0.277%. Also, the max response in assay [14] was 4.24%.
As for `CCN(CC)CCNc1ccc(CNC=O)c2sc3ccc(OC)cc3c(=O)c12`, the Potency in [1] was 24.5 µM (active); in [5], 2.73 µM (active); in assay [8], 17.4 µM (active); in assay [10], 17.4 µM (active); in [12] it was 27.5 µM (active); in assay [14], 8.71 µM (active). In addition, the Potency in [16] is 19.5 µM (active). Also, the Potency result in assay [2], in assay [3], in [4], in assay [15], in [20] and in assay [17] was “inactive” throughout. For the same molecule, the Potency result in assay [19] was “inactive”. Besides, in [6], the activity change, positive = activation was -41.1%.
